# Results as given in PubChem BioAssay AID504444 (National Center for Advancing Translational Sciences (NCATS), 2011).
# About 7,500 (2.1%) of roughly 360,000 compounds were called active. Another 20% or so got no clear call; they are omitted. What follows is part of a selection rich in actives, with near analogues and random picks from the rest. A number with no mark means an inactive call. The call rests on the fitted dose curve; in most records, active means well fitted inhibition curve with a large enough effect; inconclusive means small, poorly fitted or top-dose-only effect, or effect the other way; inactive means flat fitted curve, though single readings scatter.
# Assay: Nrf2 qHTS screen for inhibitors; further: nearly all actives have a fitted effect of over 60% in size
# Details: A549 ARE-Fluc reporter, luciferase luminescence, 18-24 h; series mostly up to 46 µM; activity change, negative = inhibition: at the top concentration
# Summary of the method: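 Nrf2 activity is the BugLite luminescence, read 15 min after reagent at room temperature, following CellTiter-Fluor cytotoxicity readout (30 min, 37C). Compound titrations were applied for 18-24 h to 5000 A549 ARE_Fluc cells/well in 5% FBS OPTI-MEM.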
# On the % scale 0 is the no-effect control and ±100 the full control effect; potency means the concentration at half of the fitted maximal effect.
Structure (SMILES),"activity change, negative = inhibition",Potency
CCOc1ccc(S(=O)(=O)c2cn(Cc3ccc(OC)cc3)c3ccc(F)cc3c2=O)cc1,-7.26%,–
CCc1ccc(Oc2coc3cc(O)ccc3c2=O)cc1,–,7.31 µM (active)
c1ccc(-c2nc(NCc3ccco3)c3ccccc3n2)cc1,2.29%,–
CC[C@]1(C(=O)OC)[C@H]2C(=O)N(Cc3ccccc3)C(=O)[C@H]2[C@H]2CN=C(SCc3ccc(C#N)cc3)N21,-2.24%,–
COC(=O)Cn1cc(C(=O)c2cccs2)c2ccccc21,-13.8%,–
O=C(/C=C/c1ccc(F)cc1)Nc1cccc(S(=O)(=O)Nc2cccc(C(F)(F)F)c2)c1,-7.06%,–
CCOc1ccc(N(CC(=O)Nc2ccccc2F)S(=O)(=O)c2c(C)[nH]c(=O)[nH]c2=O)cc1,–,inactive
COc1ccccc1C(=O)NCCC(=O)N(C)Cc1cccnc1,6.48%,–
COc1ccc(CCC(=O)Nc2ccc(Cl)c(S(=O)(=O)N3CCOCC3)c2)cc1OC,–,18.4 µM (active)
COC(=O)c1c(NC(=O)c2ccc(Cl)c(Cl)c2)sc2c1CCCC2,11.6%,–
Fc1ccc2[nH]c3c(N4CCN(Cc5ccc6c(c5)OCO6)CC4)ncnc3c2c1,–,10.3 µM (active)
O=C(N/N=C/c1ccc(OC(=O)c2ccccc2Cl)cc1)c1ccc(O)cc1,0.134%,–
COc1ccc(CCNC(=O)c2ccccc2-c2ccccc2C(=O)O)cc1OC,-2.44%,–
O=C(COC(=O)c1c2c(nc3ccccc13)/C(=C\c1cccs1)CCC2)Nc1ccccc1Cl,-9.33%,–
CC(C)(C)S(=O)(=O)N1Cc2cc(CO)cc(CCO)c2[C@H]1CCO,3.32%,–
COc1ccc(C(=O)N(Cc2ccccc2)Cc2ccc(OC)c(COc3ccc(NC(C)=O)cc3)c2)c(O)c1,1.88%,–
CCn1c2ccccc2c2cc(CN3CCN(Cc4cccc(Cl)c4)CC3)ccc21,1.46%,–
C=CCC1(CC=C)CCCN1C(=O)c1cc(COc2ccc(-n3cncn3)cc2)on1,–,8.2 µM (active)
COc1ccccc1-c1noc(CSc2nnc(-c3ccccc3)n2-c2ccc(C)c(C)c2)n1,-2.74%,–
O=C1CC[C@@H]2CC3(C[C@@H]4CCN1[C@H]24)Nc1cc([N+](=O)[O-])ccc1NC3=NC1CCCCC1 (stereo partly specified),5.71%,–
O=C(OCCOc1ccccc1F)c1cc(S(=O)(=O)N2CCOCC2)ccc1F,-14.5%,–

Structure (SMILES),"activity change, negative = inhibition",Potency
COc1ccc(N2C(=O)CS(=O)(=O)C23C(=O)N(Cc2ccc(C)cc2)c2ccccc23)cc1Cl (stereo unspecified),21.7%,–
CCCCC[C@@H]1C=C(C(=O)O)[C@H](c2ccc(C#N)cc2)N1S(=O)(=O)c1ccc(C)cc1,-19.7%,–
CCC(=O)NC(Nc1nc2ccc(C)cc2s1)(C(=O)OC)C(F)(F)F (stereo unspecified),4.39%,–
COc1ccc(C(=O)C[n+]2ccc(N)c(C)c2C)cc1,–,5.8 µM (active)
CC(=O)N1CCCc2cc(S(=O)(=O)N3CCCC(C(=O)N4CCN(c5cccc(Cl)c5)CC4)C3)ccc21 (stereo unspecified),–,7.31 µM (active)
CCc1nc(Nc2ccc(NC(C)=O)cc2)c2oc3ccccc3c2n1,-11.3%,–
O=[N+]([O-])c1ccc(COc2ccccc2CN2CCOCC2)cc1,-26.8%,–
COc1ccccc1C(=O)OCc1cc(=O)n2nc(-c3cccs3)sc2n1,15%,–
COc1ccc2c(c1)c(N1CCCC1=O)c(C(=O)Nc1ccccc1C(F)(F)F)n2C,25.9%,–
O=C(CC(O)(C(F)(F)F)C(F)(F)F)Nc1ccc(Cl)c(Cl)c1,–,2.91 µM (active)
Cc1cccc(N2CCN(C(=O)CCS(=O)(=O)c3ccc4c(c3)NC(=O)C(C)S4)CC2)c1C (stereo unspecified),–,2.59 µM (active)
Cc1ccc(OCCSc2nc(C)c(Cc3ccccc3)c(=O)[nH]2)cc1,7.59%,–
COc1ccc(CCNC(=O)CSc2nc3[nH]ncc3c(=O)n2-c2cccc(C(F)(F)F)c2)cc1OC,-14.3%,–
COCc1cc(=O)n2[nH]c(C)c(-c3ccccc3)c2n1,-21.7%,–
COc1cccc(/C=N/Nc2cc(C)nc(-c3ccccc3O)n2)c1O,–,14.6 µM (active)
Brc1c(CSc2nncc3ccccc23)nc2ccccn12,–,8.2 µM (active)
CCc1ccnc(NC(=O)Nc2ccc(OCc3ccccc3)cc2)c1,-9.72%,–
Cc1cc(C)cc(NC(=O)CSc2nc3nccnc3c(=O)n2CCc2c[nH]c3ccccc23)c1,-0.502%,–
Cc1nnc(N2CCC(C(=O)Nc3ccc(F)cc3)CC2)c2nn(-c3ccc(Cl)cc3)c(C)c12,-15.4%,–
N#CN1CCC(NS(=O)(=O)c2cccc(F)c2)C1 (stereo unspecified),14.3%,–
CCOc1ccc2nc(NC(=O)c3cc([N+](=O)[O-])ccc3N3CCOCC3)sc2c1,-23.6%,–

Structure (SMILES),"activity change, negative = inhibition",Potency
COc1ccc(Cl)cc1NC(=O)COC(=O)c1ccc(Br)o1,16.4%,–
COc1ccccc1-c1sc2ccccc2c1-c1ccc(Br)nc1,4.2%,–
CCOCCOC(=O)C1=C(C)NC(=O)NC1c1ccc2c(c1)OCO2 (stereo unspecified),-4.03%,–
CCOC(=O)c1cnc(SCc2nc(N)nc(Nc3ccc(OC)cc3)n2)nc1N,-25.3%,–
COc1ccc(CNC(=O)CS(=O)Cc2nc(-c3cccc(C)c3)oc2C)cc1 (stereo unspecified),-4.99%,–
C=CC(=O)Nc1ccc(Nc2ccnc(Nc3ccc(N4CCN(C)CC4)cc3)n2)cc1,–,14.6 µM (active)
CC1CCCC(NC(=O)c2cc(S(=O)(=O)N3CCCCC3)ccc2Cl)C1C (stereo unspecified),12.3%,–
COc1ccc(S(=O)(=O)N(C)C[C@H]2Oc3c(NC(=O)Nc4ccc5c(c4)OCO5)cccc3C(=O)N([C@H](C)CO)C[C@@H]2C)cc1,-10.5%,–
Cn1c(=O)c2c(nc(NCCc3ccccc3)n2Cc2ccccc2Br)n(C)c1=O,-3.57%,–
Cc1ccc(S(=O)(=O)c2nc(-c3cccs3)oc2NCc2cccnc2)cc1,1.51%,–
Cc1cc(C(=O)OCC(=O)Nc2nnc(C(C)C)s2)c2ccccc2n1,-6.29%,–
Cc1ccc(C(=O)Nc2cc3c(cc2N2CCCC2)n(C)c(=O)c(=O)n3C)cc1,-16.1%,–
CCC(CC)COC(=O)C1=C(C)NC(=O)NC1c1ccc([N+](=O)[O-])cc1 (stereo unspecified),–,25.9 µM (active)
O=C(Cn1cnc2c(OCc3ccccc3)ncnc21)NCc1nc2ccccc2[nH]1,4.45%,–
CCC1CCCCN1C(=S)NC(=O)c1ccco1 (stereo unspecified),1.83%,–
O=C(Cn1cc(SCc2ccccc2)c2ccccc21)N1CCCCC1,4.37%,–
O=C(NCCCN1CCOCC1)c1cn(-c2ccccc2)nc1-c1ccc(F)cc1,-5.73%,–
COc1cccc(/C=N\NC(=O)C2=NNC(=O)C2C)c1O (stereo unspecified),-3.51%,–
CC(C)C(NS(=O)(=O)c1cccs1)C(=O)Nc1nc(C(C)(C)C)cs1 (stereo unspecified),–,18.4 µM (active)
